Dicer processing: inhibitors of human Dicer processing of pre-microRNA | cat-ELCCA pre-miR-21 Dicer processing, chemiluminescence; stronger effect = higher value | hit rate 6% among 47,000 | Q9UPY3 | z-score at 25 µM | AID 1347074; in the data active = z-score above about 3, passing the limit was not always enough;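 also: plate controls were vehicle for no effect and no enzyme for full effect; higher signal means more uncleaved substrate so more Dicer inhibition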
Target sequence (Q9UPY3 whole entry, looked up): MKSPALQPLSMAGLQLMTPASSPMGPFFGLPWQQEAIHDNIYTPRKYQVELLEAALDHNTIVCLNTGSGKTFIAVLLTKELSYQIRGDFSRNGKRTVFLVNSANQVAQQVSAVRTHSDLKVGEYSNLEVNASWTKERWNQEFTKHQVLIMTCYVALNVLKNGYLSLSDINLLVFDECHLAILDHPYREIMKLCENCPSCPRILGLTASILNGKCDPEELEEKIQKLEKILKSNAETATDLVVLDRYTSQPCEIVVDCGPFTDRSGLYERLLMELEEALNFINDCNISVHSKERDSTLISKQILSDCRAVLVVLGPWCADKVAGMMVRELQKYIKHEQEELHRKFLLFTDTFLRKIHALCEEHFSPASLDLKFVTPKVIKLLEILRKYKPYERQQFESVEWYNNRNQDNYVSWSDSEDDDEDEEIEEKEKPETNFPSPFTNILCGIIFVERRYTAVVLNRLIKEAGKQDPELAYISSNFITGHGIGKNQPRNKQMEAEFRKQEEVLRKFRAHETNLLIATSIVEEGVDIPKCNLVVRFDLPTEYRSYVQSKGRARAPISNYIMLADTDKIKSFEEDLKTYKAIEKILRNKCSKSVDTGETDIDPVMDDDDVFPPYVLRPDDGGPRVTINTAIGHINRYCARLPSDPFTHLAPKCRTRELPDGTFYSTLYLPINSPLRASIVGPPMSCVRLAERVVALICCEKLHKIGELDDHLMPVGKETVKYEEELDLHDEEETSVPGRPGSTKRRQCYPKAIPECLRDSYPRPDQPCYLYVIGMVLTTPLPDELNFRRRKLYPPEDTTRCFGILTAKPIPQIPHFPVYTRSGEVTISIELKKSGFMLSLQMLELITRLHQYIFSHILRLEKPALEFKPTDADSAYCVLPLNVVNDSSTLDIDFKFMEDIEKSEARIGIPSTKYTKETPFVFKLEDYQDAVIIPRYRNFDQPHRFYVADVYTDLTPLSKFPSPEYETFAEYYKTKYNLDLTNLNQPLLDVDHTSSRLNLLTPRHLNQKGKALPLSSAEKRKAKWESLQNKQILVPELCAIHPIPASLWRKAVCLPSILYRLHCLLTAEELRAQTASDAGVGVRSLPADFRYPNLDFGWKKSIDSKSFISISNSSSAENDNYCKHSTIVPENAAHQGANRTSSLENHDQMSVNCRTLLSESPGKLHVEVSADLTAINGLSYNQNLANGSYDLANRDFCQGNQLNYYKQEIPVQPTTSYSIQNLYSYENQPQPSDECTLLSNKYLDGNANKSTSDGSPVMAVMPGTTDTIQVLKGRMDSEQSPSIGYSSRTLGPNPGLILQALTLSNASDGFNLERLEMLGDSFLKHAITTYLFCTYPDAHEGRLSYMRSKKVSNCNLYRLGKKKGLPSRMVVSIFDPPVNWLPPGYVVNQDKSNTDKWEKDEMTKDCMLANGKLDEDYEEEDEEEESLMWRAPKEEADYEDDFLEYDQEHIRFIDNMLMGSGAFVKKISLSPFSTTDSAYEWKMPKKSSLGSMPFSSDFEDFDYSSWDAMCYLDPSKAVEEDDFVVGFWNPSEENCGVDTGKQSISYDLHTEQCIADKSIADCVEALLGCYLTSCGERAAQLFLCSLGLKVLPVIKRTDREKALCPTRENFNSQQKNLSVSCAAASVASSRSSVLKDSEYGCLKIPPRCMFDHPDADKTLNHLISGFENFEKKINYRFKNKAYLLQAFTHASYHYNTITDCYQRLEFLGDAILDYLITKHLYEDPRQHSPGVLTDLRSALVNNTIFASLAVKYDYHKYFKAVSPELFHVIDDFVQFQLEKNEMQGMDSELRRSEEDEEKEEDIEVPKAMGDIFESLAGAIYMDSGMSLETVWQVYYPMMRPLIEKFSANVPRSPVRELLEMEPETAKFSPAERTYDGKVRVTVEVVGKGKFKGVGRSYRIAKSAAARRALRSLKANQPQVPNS
* marks the source's active call; other numbers are inactive results. The full list was thinned out, with hits kept by preference.

For COc1ccc(C2C(C(=O)c3ccco3)=C(O)C(=O)N2c2nnc(C)s2)cc1OC (stereo unspecified) the results were Dicer processing 0.56.
For CCCCOC(=O)c1c(N)n(-c2ccc(OC)cc2)c2nc3ccccc3nc12 the results were Dicer processing 1.6.
Screening COc1ccccc1C1NC(=O)c2c(sc3c2CCN(C)C3)N1 (stereo unspecified) returned Dicer processing -2.1.
For Cc1cc(=O)[nH]c(NC(=O)C(C)(C)C)n1 the results were Dicer processing 0.06.
For CC(=O)/C(N=Nc1ccc2c(c1)OCO2)=C(\C)O the results were Dicer processing 1.3.
`CCCOc1ccc(C(Nc2ccccn2)c2ccc3cccnc3c2O)cc1` (stereo unspecified) gave Dicer processing 2.6.
Screening COc1ccccc1N=C(N)SCc1ccccc1 returned Dicer processing 5.9*.
CCOC(=O)c1c(-c2ccccc2)c2oc3ccccc3c2[nH]c1=O was read as Dicer processing 3.1*.
For Cc1cccc(NC(=S)N/N=C\c2cccc3ccccc23)c1C the results were Dicer processing -0.02.
Screening COc1ccc(S(=O)(=O)Nc2cc(Cl)c3oc(=O)sc3c2)cc1OC returned Dicer processing 4.3*.
`C#CCOC(=O)Nc1cc(C(F)(F)F)cnc1OC` gave Dicer processing -2.5.
`N#Cc1cccnc1N1CCN(C(=O)Nc2ccc(OC(F)(F)F)cc2)CC1` gave Dicer processing 3.1*.
For CCn1c[n+](CC(O)COC2CCCCC2)c2cc(C)c(C)cc21 (stereo unspecified) the results were Dicer processing 2.1.
CCc1nc2c(cnn2-c2ccccc2)c(=O)[nH]1 was read as Dicer processing 0.56.
Screening O=C1/C(=C/c2ccc(Cl)cc2)C(c2ccccc2)Oc2ccccc21 (stereo unspecified) returned Dicer processing -0.94.
Screening S=C(NCc1ccccc1Cl)Nc1cc(Cl)c(Cl)cc1Cl returned Dicer processing 1.4.
CCc1ccc(N=C(N)N=C(N)N)cc1 was read as Dicer processing 0.41.
Screening O=C1CS/C(=N/N=C/c2ccn[nH]2)N1 returned Dicer processing -0.26.
`Nc1cccc(F)c1CNCC(O)COc1ccc(Cl)c(Cl)c1` (stereo unspecified) gave Dicer processing -0.32.
Screening O=C(Nc1ccccc1)Oc1cccc(F)c1OC(=O)Nc1ccccc1 returned Dicer processing 3.4*.
For Cc1ccc(C2c3c(oc4ccccc4c3=O)C(=O)N2c2ccccn2)cc1 (stereo unspecified) the results were Dicer processing 0.91.
For CCc1cc2c(=O)c(-c3ccc4ccccc4n3)coc2cc1OC the results were Dicer processing 1.4.
Fc1ccccc1CN1CCN(C2CCCCC2)CC1 was read as Dicer processing 4.1*.
For O=C(O)c1nn2c(c1Br)NC(c1ccccc1)CC2C(F)(F)F (stereo unspecified) the results were Dicer processing -0.34.
For Cc1ccc(-c2ccc(C)cc2[N+](=O)[O-])c([N+](=O)[O-])c1 the results were Dicer processing -0.74.
`COc1cccc2c1OC(c1cccnc1)N1N=C(c3cc(Cl)ccc3O)CC21` (stereo unspecified) gave Dicer processing 1.1.
Oc1ccc(F)cc1-c1ccnc2cc(-c3ccccc3)nn12 was read as Dicer processing 6.
For CN(C)c1ccc(/C=N/N=C(\C(=O)c2ccccc2)c2ccccc2)cc1 the results were Dicer processing 1.4.
Screening CC(C)Cn1c(=O)oc2ccccc21 returned Dicer processing -0.3.
CCOC(=O)c1sc(SC)c2c1CCc1cnc(SCC(=O)Nc3ccc(Cl)cc3)nc1-2 was read as Dicer processing 2.6.
`O=C(c1ccco1)N1CCN(c2ncccc2C(F)(F)F)CC1` gave Dicer processing -1.
For O=C1CCC/C(=N\Nc2ccccc2)C1 the results were Dicer processing -2.
For FC(F)(F)c1ccccc1-n1cn[nH]c1=S the results were Dicer processing -0.85.
For CSc1nc2ccc([N+](=O)[O-])cc2s1 the results were Dicer processing -0.26.
CC(C)(C)C(=O)c1cn(CC(=O)N2CCOCC2)c2ccccc12 was read as Dicer processing 2.9.
`Nc1ncnc2c1ncn2CC(O)CO` (stereo unspecified) gave Dicer processing 6.8*.
Screening CSc1nnc(SCc2cc(=O)oc3cc(O)ccc23)s1 returned Dicer processing -0.67.
For S=C(Nc1ccc(Cl)cc1)Nc1ccc(Cl)cc1 the results were Dicer processing 1.8.
O=S(=O)(CCSc1ncccn1)c1ccc(F)cc1 was read as Dicer processing 3*.
For O=C1CS(=O)(=O)C(c2cccnc2)N1Cc1ccc(F)cc1 (stereo unspecified) the results were Dicer processing 0.87.
Screening COc1cc2nc3c4ccccc4n(C(C)C)c3nc2cc1OC returned Dicer processing 3.4*.
Screening CN1CCN(CC(=O)N2c3ccccc3Sc3ccc(Cl)cc32)CC1 returned Dicer processing 1.3.

From PubChem BioAssay
